PubChem BioAssay AID1521 (The Scripps Research Institute Molecular Screening Center, 2009)
Some of the results follow. Calls of active or inactive are those of the source.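 The calls were made as follows: active = mean inhibition above the hit cutoff derived in the earlier primary screen (cut at about 25% in these data); inactive = the rest.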

Test: viability loss in Ba/F3 EpoR-JAK2V617F cells, confirmation, JAK2V617F inhibitor project, cell-based, luminescence, triplicate (AID 1521);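 also: 0% = DMSO-treated cells and 100% = JAK inhibitor I control wells; higher means lower luminescence from reduced cell ATP and viability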
Details: CellTiter-Glo luminescence, at 5.6 µM, hits give high values

Structure (SMILES)	inhibition
COc1ccc(Cc2nnc(N/N=C/c3ccccc3O)[nH]c2=O)cc1OC	98.9% (active)
Cc1ccc(NC(=S)N(CCCN2CCC(C)CC2)Cc2ccco2)cc1	52.5% (active)
COc1cc(OC)cc(C(=O)N[C@H](C(=O)Nc2nc3ccccc3[nH]2)C(C)C)c1	99.1% (active)
CSCC(=O)N1CCCC(C(=O)c2cc(F)ccc2F)C1 (configuration not stated)	-9.05% (inactive)
COc1ccccc1N1CCN(Cc2ccc(OC)c3ccccc23)CC1	31.5% (active)
Cc1ccc(C2=NN(C)c3nc4ccccc4n3C2)cc1	-7.33% (inactive)
Cc1ccc(S(=O)(=O)C2(S(=O)(=O)c3ccc(C)cc3)CCCC2)cc1	62.1% (active)
N#C/C=C\Oc1ccc(Cl)cc1N	39.2% (active)
COc1ccc(OC)c(Nc2nc(-c3ccc(O)c(O)c3)cs2)c1	99% (active)
COc1ccc(-c2csc(Nc3ccc(O)cc3)n2)cc1	97.2% (active)
Oc1ccc(/C=N/Nc2ccc(C(F)(F)F)cn2)cc1O	99.2% (active)
COc1cc(OC)c(C(=O)NC2CCCCCC2)cc1OC	18.7% (inactive)
CCC1CCCCN1CCCNC(=O)c1cc2c(Cl)nc3ccccc3c2s1 (configuration not stated)	12.1% (inactive)
Cc1cccc(NC(=O)c2ccc([N+](=O)[O-])o2)c1	84.7% (active)
Cn1c(CCN2CCCCCC2)nc2cc(NC(=O)Nc3ccccc3)ccc21	-1.25% (inactive)
O=c1oc2ccccc2cc1-c1cn(-c2ccccc2)c(=S)[nH]1	92.7% (active)
CCn1c(/C=C/c2ccc([N+](=O)[O-])o2)nc2ccccc2c1=O	99.1% (active)
